A selection: hits, their analogues and other compounds. The true share with any hit is near 2.4%.
Pol beta inh: blocks human DNA polymerase beta activity; P06746; Pol beta primer extension/strand displacement, fluorescence kinetic; Potency, µM (highest dose often 114 µM), without a hit: at the top dose activity change, negative = inhibition, usual class: inhibitors; hit rate 1.3% among 340,000; AID 485314; note: % is set by controls: 0 for no effect and ±100 for the full control effect
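Reaction started by 50 nM substrate onto compound-treated Pol beta (10 nM, 15 min preincubation, room temperature); plates read at 0 min and 10 min. Normalized concentration-effect data fitted by four-parameter Hill equation.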
FEN1 inh-1: human FEN1 inhibition; Recombinant FEN1 flap cleavage, fluorescence, 15 min; AID 588795; hit rate 0.35% among 390,000; P39748; Potency, µM (series often up to 114 µM), for the others: at the top dose activity change, negative = inhibition, hits mostly inhibitors; note: % is set by controls: 0 for no effect and ±100 for the full control effect; nearly all actives have a fitted effect of over 65% in size
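FEN1 at 10 nM preincubated with compounds 15 min at room temperature, then flap DNA substrate added at 50 nM final. Signal read at 0 and 15 min; concentration-response fitted with four-parameter Hill equation.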
Pol eta inh-1: DNA polymerase eta (human) inhibition; Q9Y253; AID 588591; Potency, µM (titrated, usually from 114 µM), for inactives: at the top dose activity change, negative = inhibition, hits mostly inhibitors; recombinant Pol eta, fluorescent DNA replication assay; hit rate 1.2% among 390,000; note: % is set by controls: 0 for no effect and ±100 for the full control effect
Target sequence (Q9Y253 whole entry, looked up): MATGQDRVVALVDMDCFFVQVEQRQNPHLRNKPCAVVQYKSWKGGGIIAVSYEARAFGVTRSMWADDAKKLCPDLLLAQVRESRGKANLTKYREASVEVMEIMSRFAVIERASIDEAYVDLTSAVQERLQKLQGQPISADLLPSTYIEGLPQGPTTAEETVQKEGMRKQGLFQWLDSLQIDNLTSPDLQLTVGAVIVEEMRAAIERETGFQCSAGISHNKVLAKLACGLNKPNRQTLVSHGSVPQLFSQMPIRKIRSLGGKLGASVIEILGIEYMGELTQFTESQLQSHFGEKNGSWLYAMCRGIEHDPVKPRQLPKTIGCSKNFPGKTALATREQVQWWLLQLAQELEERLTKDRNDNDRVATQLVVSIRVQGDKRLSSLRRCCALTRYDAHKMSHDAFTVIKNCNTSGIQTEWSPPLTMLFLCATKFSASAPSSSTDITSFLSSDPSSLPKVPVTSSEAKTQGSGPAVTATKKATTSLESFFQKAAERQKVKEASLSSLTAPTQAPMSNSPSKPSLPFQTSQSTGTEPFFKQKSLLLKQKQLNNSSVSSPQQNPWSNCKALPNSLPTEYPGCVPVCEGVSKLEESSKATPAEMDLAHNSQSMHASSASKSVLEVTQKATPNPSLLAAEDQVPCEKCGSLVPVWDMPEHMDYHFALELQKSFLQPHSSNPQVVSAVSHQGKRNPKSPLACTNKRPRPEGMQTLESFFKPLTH
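Pol eta at 10 nM preincubated with compounds 15 min at room temperature; reaction started with fluorescent substrate (50 nM final) and read kinetically at 0 and 10 min.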
WRN helicase inh-1: blocks human WRN helicase. WRN helicase unwinding, fluorescent forked duplex, kinetic. hit rate 0.46% among 360,000. AID 651768. Potency, µM (titrated, usually from 114 µM), inactives show at the highest dose activity change, negative = inhibition, most hits filed as inhibitors; note: % is set by controls: 0 for no effect and ±100 for the full control effect; nearly all actives have a fitted effect of over 55% in size
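Fluorescence dequenching readout, ex 525 nm/em 598 nm, kinetic mode: forked duplex DNA (100 nM final) with adjacent fluorophore and quencher unwound by WRN (20 nM final) with 2 mM ATP. Compound preincubation 15 min, room temperature.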
POLI inh: inhibitors of human DNA polymerase iota | Pol iota fluorescent replication assay, 10 min | hit rate 1% among 390,000 | Potency, µM (series often up to 115 µM), for inactives: at the top dose activity, negative = inhibition, usual class: inhibitors | Q9UNA4 | AID 588590
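Fluorescent replication assay read twice, at 0 min and 10 min after adding 50 nM (final) substrate. Enzyme (10 nM) and compounds were first incubated 15 min at room temperature; enzyme-free buffer wells were negative controls.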
Pol kappa inh-1: inhibitors of human DNA polymerase kappa; hit rate 0.53% among 400,000; AID 588579; Potency, µM (highest dose often 107 µM), inactives show top-dose activity, negative = inhibition, most hits filed as inhibitors; purified Pol kappa, fluorescent DNA synthesis assay, 10 min; Q9UBT6; note: % is set by controls: 0 for no effect and ±100 for the full control effect
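50 nM final substrate added after 15 min RT preincubation of 10 nM Pol kappa with compound; fluorescence read at 0 and 10 min.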
PGK validate: validation of Trypanosoma brucei phosphoglycerate kinase inhibitors; shares compounds with Pol kappa inh-1; hit rate 79% among 500; AID 686980; Potency, µM (series often up to 57.5 µM), for the others: top-dose activity change, negative = inhibition, usual class: inhibitors; TbPGK coupled GAPDH assay, Kinase-Glo luminescence; note: % is set by controls: 0 for no effect and ±100 for the full control effect; nearly all actives have a fitted effect of over 65% in size
POLI cherry-pick: Inhibitors of human DNA polymerase iota, confirmation | Potency, µM, most hits filed as inhibitors | AID 720496 | hit rate 77% among 1,500 | Pol iota primer extension, TAMRA/BHQ fluorescence | shares compounds with Pol kappa inh-1
Pol kappa inh-2: Pol kappa (human) inhibition, cherry-pick confirmation; shares compounds with Pol eta inh-1; purified Pol-kappa, fluorescent strand-displacement substrate; Potency, µM, actives largely listed as inhibitors; hit rate 76% among 920; AID 720501
Pol eta inh-2: confirmation of human DNA polymerase eta inhibitors. Pol eta primer extension, TAMRA/BHQ fluorescence, 10 min. AID 720502. Potency, µM, hits mostly inhibitors. hit rate 64% among 2,600. shares compounds with Pol eta inh-1
FEN1 inh-2: FEN1 inhibition, cherry-pick retest; shares compounds with FEN1 inh-1; AID 720498; FEN1 flap cleavage, TAMRA/BHQ2 fluorogenic DNA substrate; hit rate 79% among 880; Potency, µM, actives largely listed as inhibitors; note: nearly all actives have a fitted effect of over 60% in size
WRN helicase inh-2: confirmation of human WRN helicase inhibitors. shares compounds with WRN helicase inh-1. WRN helicase DNA unwinding, fluorescence kinetic. Potency, µM (top dose mostly 57.1 µM), for inactives: at the highest dose activity, negative = inhibition, actives largely listed as inhibitors. hit rate 63% among 610. AID 720497; note: nearly all actives have a fitted effect of over 65% in size
TO DNA binding: counter-screen for WRN helicase inhibitors: DNA binding; shares compounds with WRN helicase inh-1; AID 720499; Potency, µM (highest dose often 57.1 µM), for inactives: at the highest dose activity change, negative = inhibition, hits mostly inhibitors; hit rate 10% among 610; thiazole orange DNA binding displacement, fluorescence;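 note: drop in dye fluorescence marks compound binding to DNA; % is set by controls: 0 for no effect and ±100 for the full control effect; nearly all actives have a fitted effect of over 60% in size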
BLM counter: counter-screen for WRN helicase inhibitors: human BLM helicase inhibition | shares compounds with WRN helicase inh-1 | Recombinant BLM helicase DNA unwinding, red fluorescence | Potency, µM (titrated, usually from 57.1 µM), inactives show at the highest dose activity change, negative = inhibition, usual class: inhibitors | hit rate 60% among 610; note: nearly all actives have a fitted effect of over 60% in size
Starred values were filed as active, the others as inactive; ? = inconclusive; nt = no result given; ! = not active in a repeat; [ ] = dose if it differs, or a comment. Calls come from the whole dose curve; as a rule, active = well fitted curve in the direction sought with a large enough effect; inconclusive = small, poorly fitted or top-dose-only effect, or another doubt; inactive = no such curve, though single readings can be large; an effect the other way counts as inactive or inconclusive. Potency is the fitted concentration of half-maximal effect.

SMILES	Pol beta inh	FEN1 inh-1	Pol eta inh-1	WRN helicase inh-1	POLI inh	Pol kappa inh-1	POLI cherry-pick	Pol kappa inh-2	Pol eta inh-2	WRN helicase inh-2	TO DNA binding	BLM counter	others
Cc1cccnc1NC(=S)NC(=O)/C=C/c1ccco1	-10.5%	10.9%	?	-26.4%	?	-38.4%	nt	nt	nt	nt	nt	nt
Cc1cc(C)c2nc(-c3ccccn3)cc(C(=O)Nc3ccc(S(=O)(=O)Nc4onc(C)c4C)cc3)c2c1	?	?	8.91µM*	39.8µM*	8.91µM*	?	21.2*	nt	8.49*	15.2µM*	?	6.81µM*
O=c1cc2oc3cc(O)c(O)cc3c(-c3ccccc3[N+](=O)[O-])c-2cc1O	0.316µM*	?	0.794µM*	0.752µM*	?	0.794µM*	0.752*	nt	2.13*	0.383µM*	?	0.215µM*	PGK validate=0.291µM*;FEN1 inh-2=?
CN1CC[C@H](c2c(O)cc(O)c3c(=O)cc(-c4ccccc4Cl)oc23)[C@@H](O)C1	nt	-23.3%	nt	nt	?	-21.3%	nt	nt	nt	nt	nt	nt
Cc1cc(C)c(S(=O)(=O)/N=C2\C=C(Nc3ccc(C(=O)O)cc3)C(=O)c3ccccc32)c(C)c1	22.4µM*	?	11.2µM*	89.1µM*	14.1µM*	89.1µM*	67*	nt	16.9*	21.5µM*	?	15.2µM*
COc1ccc(OC)c(NC(=O)C2=C(C)C(=O)OC23CCCCCC3)c1	-0.8%	11.7%	-9.6%	nt	38.9%	5.2%	nt	nt	nt	nt	nt	nt
Nc1nc(Sc2ccc([N+](=O)[O-])c3nonc23)c2[nH]cnc2n1	nt	20µM*	?	11.2µM*	3.16µM*	17.8µM*	21.2*	15*	30.1*	21.5µM*	42.9µM*	15.2µM*	PGK validate=18.3µM*;FEN1 inh-2=42.6*
CCCCCCCCCCCCCCNCCO	nt	nt	nt	nt	nt	7.1%[19.4 µM]	nt	nt	nt	nt	nt	nt
CCCCCn1c(N)c(-c2nc3ccccc3s2)c2c([N+](=O)[O-])nn(C)c(=O)c21	34.0%	-2.1%	-8.0%	-14.2%	5.5%	-13.6%	nt	nt	nt	nt	nt	nt
C=C[C@@]1(C)CC[C@H]2C(=CC[C@@H]3[C@]2(C)CCC[C@@]3(C)C(=O)O)C1	nt	nt	nt	nt	nt	-3.2%[60.1 µM]	nt	nt	nt	nt	nt	nt
COc1ccc(Br)cc1/C=c1\sc2nc(-c3ccco3)nn2c1=O	4.47µM*	?	3.16µM*	35.5µM*	8.91µM*	20µM*	59.7*	11.9*	30.1*	17.1µM*	19.2µM*	7.64µM*
Cc1ccc(CNC(=O)c2c(O)nc3ccccn3c2=O)cc1	1.0%	-1.8%	-1.1%	nt	34.6%	7.2%	nt	nt	nt	nt	nt	nt
C[C@@H]1NC(=O)N[C@@H]1CCCCCC(=O)O	nt	2.4%	?	?	29.8%	2.4%	nt	nt	nt	?	-1.1%	?
N/C(=N\OC(=O)c1ccc2ccccc2c1)c1ccccn1	1.2%	-4.5%	-12.5%	-2.1%	10.6%	5.1%	nt	nt	nt	nt	nt	nt	PGK validate=?
O=C(CNC(=O)c1ccccc1F)N/N=C/c1cc(Br)ccc1OC(=O)/C=C/c1ccco1	?	-19.8%	-6.2%	-24.1%	?	?	nt	nt	nt	nt	nt	nt
COc1ccc(CNC(=O)Cn2c(=O)oc3cc(S(=O)(=O)N4CCCCCC4)ccc32)cc1	?	-17.8%	7.1%	nt	-3.4%	-8.5%[60.1 µM]	nt	nt	nt	nt	nt	nt
COc1cccc2c1C(=O)c1c(O)c3c(c(O)c1C2=O)CC(O)(C(C)=O)CC3OC1CC(O)C(O)C(C)O1 (stereo unspecified)	nt	28.2µM*	25.1µM*	2.99µM*	44.7µM*	?	23.8*	75.2*	33.8*	21.5µM*	296.5%	21.5µM*	FEN1 inh-2=84.9*
N=C1/C(=C\c2ccc(Br)o2)C(=O)N=C2SC(CC(=O)N3CCOCC3)=NN12	28.2µM*	?	17.8µM*	35.5µM*	15.8µM*	?	?	nt	23.9*	?	-10.3%	?
O=C1C=C(c2c(O)ccc3ccccc23)c2ccccc2C1=O	nt	?	20µM*	20µM*	3.55µM*	-2.6%	84.4*	nt	nt	-19.2%	?	?
CSC1SCC2C(=O)N(C)C(C(C)C)C(=O)OCC(NC(=O)c3cnc4ccccc4n3)C(=O)NC(C)C(=O)N(C)C1C(=O)N(C)C(C(C)C)C(=O)OCC(NC(=O)c1cnc3ccccc3n1)C(=O)NC(C)C(=O)N2C (stereo unspecified)	nt	0.562µM*	-98.7%	0.532µM*	0.316µM*	-100.4%	1.5*	0.752*	1.51*	0.341µM*	?	0.541µM*	FEN1 inh-2=0.601*
Oc1ccc(C2CNCCc3c2cc(O)c(O)c3Cl)cc1 (stereo unspecified)	?	8.6%	?	?	14.1µM*!	-0.6%[60.1 µM]	?	nt	nt	19.2µM*	-0.8%	24.1µM*
CCN(CC)CCCNc1nc2ccccc2c2[nH]c3ccc(OC)cc3c12	nt	3.55µM*	10µM*	25.1µM*	17.8µM*	17.8µM*	2.99*	3.36*	30.1*	6.81µM*	?	?	FEN1 inh-2=2.69*
O=C1c2ccccc2-c2c1cccc2C(=O)N1CCN(C(=O)c2ccco2)CC1	3.0%	1.3%	-16.0%	-0.9%	4.7%	-7.5%	nt	nt	nt	nt	nt	nt
COc1ncc2nc(-c3ccccc3)c(=O)n(C3CC3)c2n1	nt	nt	nt	nt	nt	-2.6%[60.1 µM]	nt	nt	nt	nt	nt	nt

Source: PubChem
